Screens (PubChem BioAssay)
RORg inh – qHTS for inhibitors of ROR gamma transcriptional activity. Drosophila S2 Gal4-RORgamma UAS-luciferase reporter, 20 h. Potency, µM (series often up to 53.6 µM), for the others: at the top dose activity change, negative = inhibition, usual class: inhibitors. hit rate 5.4% among 310,000. AID 2551, 2010; note: % is set by controls: 0 for no effect and ±100 for the full control effect; nearly all actives have a fitted effect of over 60% in size
Target sequence (P51450 whole entry, looked up, the tested form may be a part): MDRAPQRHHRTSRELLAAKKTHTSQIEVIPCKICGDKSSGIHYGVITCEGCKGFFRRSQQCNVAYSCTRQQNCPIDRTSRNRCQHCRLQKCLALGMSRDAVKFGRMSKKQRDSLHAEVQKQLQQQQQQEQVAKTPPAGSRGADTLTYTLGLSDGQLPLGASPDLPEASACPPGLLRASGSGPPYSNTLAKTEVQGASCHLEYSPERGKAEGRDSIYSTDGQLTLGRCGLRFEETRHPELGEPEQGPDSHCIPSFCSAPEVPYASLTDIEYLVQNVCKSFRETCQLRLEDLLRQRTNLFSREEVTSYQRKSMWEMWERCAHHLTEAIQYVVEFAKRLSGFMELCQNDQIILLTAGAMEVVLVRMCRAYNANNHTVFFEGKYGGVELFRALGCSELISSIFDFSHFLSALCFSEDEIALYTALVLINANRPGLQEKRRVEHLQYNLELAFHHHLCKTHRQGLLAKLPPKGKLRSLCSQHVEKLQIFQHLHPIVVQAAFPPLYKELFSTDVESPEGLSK
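Stable Schneider cell line, Gal4 DNA-binding domain fused to ROR gamma, UAS-luciferase. Cmpd 1 hr RT → CuSO4 700 uM final → 20 hr RT → luciferase reagent 10 min → luminescence.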
S2 tox – Viability Counterscreen for Primary qHTS for Inhibitors of ATXN expression; S2 cells (HEK-293 line with an ATXN2-luciferase reporter) viability, CellTiter-Fluor protease fluorescence, 24 h; Potency, µM (titrated, usually from 56.7 µM), most hits filed as cytotoxic; hit rate 0.49% among 400,000; note: nearly all actives have a fitted effect of over 40% in size
VP16 counter – VP16 counterscreen qHTS for inhibitors of ROR gamma transcriptional activity; Drosophila S2 Gal4-VP16 UAS-luciferase, luminescence, 20 h; Potency, µM (top dose mostly 53.6 µM), without a hit: at the top dose activity, negative = inhibition, hits mostly inhibitors; hit rate 3.5% among 310,000;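 note: Gal4-VP16 expression switched on by copper sulfate through the metallothionein promoter; % is set by controls: 0 for no effect and ±100 for the full control effect; nearly all actives have a fitted effect of over 50% in size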
TGFb SMAD3 inh – qHTS for Inhibitors of TGF-b; HepG2 CAGA-GFP TGF-b/SMAD3 reporter, GFP fluorescence, 18 h; TGF-beta stimulated, 500 pg/mL final; Potency, µM (doses to about 46.1 µM), without a hit: at the highest dose activity, negative = inhibition, most hits filed as inhibitors; hit rate 1.2% among 410,000; AID 588855, 2011; note: % is set by controls: 0 for no effect and ±100 for the full control effect; nearly all actives have a fitted effect of over 65% in size
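First, reporter cells (HEPG2 CAGA-GFP) rested 2 h at 37 degrees C. Next, compounds were pinned in and TGF-beta added to 500 pg/mL final. After 18 h, GFP was imaged per cell and summed per well.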
ATXN2 expr inh – Primary qHTS for Inhibitors of ATXN expression; hit rate 0.72% among 360,000; AID 1745845, 2022; Potency, µM (top dose mostly 57 µM), without a hit: at the top dose activity change, negative = inhibition, most hits filed as inhibitors; HEK-293 ATXN2-luciferase reporter, luminescence, 24 h; note: % is set by controls: 0 for no effect and ±100 for the full control effect; nearly all actives have a fitted effect of over 55% in size
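ATXN2-luciferase reporter cells (luciferase flanked by upstream and downstream ATXN2 gene portions) were treated 24 h at 37 °C with compounds at up to 57 uM. SteadyGlo luminescence gave expression; GF-AFC fluorescence gave viability.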
HepG2 tox – qHTS for Inhibitors of TGF-b: Cytotox Counterscreen; HepG2 CAGA-GFP viability, ATP luminescence, 18 h; Potency, µM (doses to about 46.1 µM), for the others: at the top dose activity change, negative = cytotoxicity, usual class: cytotoxic; hit rate 0.76% among 410,000
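HepG2 CAGA-GFP cells (1000/well, DMEM with 1% FBS) received compound, then TGF-beta at 500 pg/mL final, and were incubated 18 hours at 37 degrees C. Viability was read by CellTiter-Glo luminescence. Media-only wells were set as complete cell-killing and DMSO as no toxicity.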
* marks the source's active call; other numbers are inactive results; [ ] = dose if it differs, or a comment. This is a sample that favours compounds with a hit; in the whole collection about 6.3% have one here. Calls come from the whole dose curve; as a rule, active = well fitted curve in the direction sought with a large enough effect; inconclusive = small, poorly fitted or top-dose-only effect, or another doubt; inactive = no such curve, though single readings can be large; an effect the other way counts as inactive or inconclusive. Potency is the fitted concentration of half-maximal effect.

What do the screens show for `COc1ccc2[nH]c(C)c(CCNC(=S)Nc3cc(C)cc(C)c3)c2c1`?
RORg inh: 2.2µM*; S2 tox: inactive; VP16 counter: 11µM*; TGFb SMAD3 inh: -8%; ATXN2 expr inh: inconclusive; HepG2 tox: -33%

What do the screens show for `O=C(c1cccc(N2C(=O)C3C4C=CC(C4)C3C2=O)c1)N1CCN(c2ccccc2Cl)CC1` (centres undefined)?
RORg inh: 28%; S2 tox: inactive; VP16 counter: -10%; TGFb SMAD3 inh: inconclusive; HepG2 tox: -43%

What do the screens show for `Cc1ccc(CNC(=O)Cc2ccc(NC(=O)N3CCSc4ncccc43)cc2)cc1`?
TGFb SMAD3 inh: -5%; HepG2 tox: 11%

How did C/C(Cn1cnc([N+](=O)[O-])n1)=N\NC(=O)c1cccnc1 do in these assays?
RORg inh: 2%; S2 tox: inactive; VP16 counter: -7%; TGFb SMAD3 inh: 1%; ATXN2 expr inh: -2%; HepG2 tox: 1%

Results for O=C(Nc1cccnc1Cl)c1cnn2c1NC(=C1CC1)C=C2C(F)F ?
TGFb SMAD3 inh: -2%; HepG2 tox: 10%

What do the screens show for `O=C(CSc1nccc(-c2cccs2)n1)Nc1ccc(F)c(Cl)c1`?
RORg inh: 40%; S2 tox: inactive; VP16 counter: 26%; TGFb SMAD3 inh: 13µM*; HepG2 tox: -46%

What do the screens show for `COc1ccc(OCCCC(=O)Nc2nc(-c3ccccn3)cs2)cc1`?
RORg inh: 10µM*; S2 tox: inactive; VP16 counter: -28%; TGFb SMAD3 inh: -22%; ATXN2 expr inh: -15%[11.3 µM]; HepG2 tox: -1%

How did COC(=O)c1sc(N)c(C(=O)OC)c1Cn1ncc(Cl)c(Cl)c1=O do in these assays?
RORg inh: inconclusive; S2 tox: inconclusive; VP16 counter: 13µM*; TGFb SMAD3 inh: -26%; ATXN2 expr inh: inconclusive; HepG2 tox: 1%

What do the screens show for `O=C(C[C@@H]1C/C=C\CC[C@@H](Cc2ccc(F)cc2)C(=O)OC[C@@H](Cc2ccccc2)NC1=O)NCCO`?
S2 tox: inactive; TGFb SMAD3 inh: 8%; ATXN2 expr inh: 1%; HepG2 tox: -11%

Results for Cc1cc(N2CCCCC2)n2ncc(-c3ccc(Cl)cc3)c2n1 ?
RORg inh: 37%; S2 tox: inactive; VP16 counter: inconclusive; TGFb SMAD3 inh: -11%; ATXN2 expr inh: 90%; HepG2 tox: -3%

How did O=C(NC(=S)Nc1nc2ccccc2s1)c1ccco1 do in these assays?
RORg inh: 0.89µM*; S2 tox: inactive; VP16 counter: 1.3µM*; TGFb SMAD3 inh: -21%; ATXN2 expr inh: 40%; HepG2 tox: 4%

Results for CCOC(=O)c1ccc(NC(=O)c2nc[nH]c2C(=O)NCCNC(=O)c2[nH]cnc2C(=O)Nc2ccc(C(=O)OCC)cc2)cc1 ?
S2 tox: inactive; TGFb SMAD3 inh: -9%; ATXN2 expr inh: -2%; HepG2 tox: -4%

What do the screens show for `O=C(NCc1ccc2c(c1)OCO2)c1cccc([N+](=O)[O-])c1`?
RORg inh: 28%; S2 tox: inactive; VP16 counter: -3%; TGFb SMAD3 inh: 49%; ATXN2 expr inh: 3%; HepG2 tox: -23%

Results for Cn1nnnc1Sc1ncnc2scc(-c3ccc(-c4ccccc4)cc3)c12 ?
S2 tox: inconclusive; TGFb SMAD3 inh: inconclusive; ATXN2 expr inh: inconclusive; HepG2 tox: -54%

Results for Cc1cc(C)nc(N/N=C/c2ccccc2OCc2ccc(Cl)cc2)n1 ?
RORg inh: 10µM*; S2 tox: inactive; VP16 counter: inconclusive; TGFb SMAD3 inh: -24%; ATXN2 expr inh: 5%; HepG2 tox: -61%

Results for CCc1ccc(C(=O)Cn2ncc(Cl)c(Cl)c2=O)cc1 ?
RORg inh: -26%; S2 tox: inconclusive; VP16 counter: -12%; TGFb SMAD3 inh: inconclusive; ATXN2 expr inh: inconclusive; HepG2 tox: -97%

How did COc1ccccc1OCC(=O)Nc1ccncc1 do in these assays?
RORg inh: 44%; S2 tox: inconclusive; VP16 counter: -6%; TGFb SMAD3 inh: 8%; HepG2 tox: 4%

What do the screens show for `Cc1ccc(S(=O)(=O)N2CCC(=O)N([C@H](COCc3cccc(C)c3)C(C)C)CC2)cc1`?
S2 tox: inconclusive; ATXN2 expr inh: -13%

What do the screens show for `CC1CCC(C(C)C)C(NC(=O)c2ccncc2)C1` (centres undefined)?
S2 tox: inactive; TGFb SMAD3 inh: -3%; ATXN2 expr inh: 2%; HepG2 tox: 2%

How did COc1ccc(CC(N)c2csc(NC(=O)CCc3ccccc3)n2)cc1 (centres undefined) do in these assays?
S2 tox: inactive; TGFb SMAD3 inh: inconclusive; ATXN2 expr inh: inconclusive; HepG2 tox: -66%

Results for NC/C=C\C(=O)O ?
RORg inh: -12%; VP16 counter: -3%

How did Cc1cccc(-c2[nH]c(C(C)(C)C)nc2-c2ccc3nccnc3c2)n1 do in these assays?
ATXN2 expr inh: 27µM*

How did O=C(NC(=S)N1CCOCC1)c1ccc([N+](=O)[O-])cc1 do in these assays?
RORg inh: 1.4µM*; S2 tox: inactive; VP16 counter: 2.2µM*; TGFb SMAD3 inh: 0%; ATXN2 expr inh: -11%; HepG2 tox: 0%

How did COCCc1nn2c(=O)cc(COC(=O)c3ccc(C(C)(C)C)cc3)nc2s1 do in these assays?
S2 tox: inactive; TGFb SMAD3 inh: 0%; ATXN2 expr inh: -31%; HepG2 tox: -34%

How did COC(=O)Cn1nnnc1-c1nc2cc(C)c(C)cc2[nH]c1=O do in these assays?
ATXN2 expr inh: 10%

Results for Cn1sc(=O)n(Cc2ccccc2)c1=O ?
RORg inh: 3.2µM*; VP16 counter: inconclusive

What do the screens show for `COc1ccc(NC(=S)NNC(=O)c2ccccc2OC(F)F)cc1`?
RORg inh: 13µM*; S2 tox: inactive; VP16 counter: -8%; TGFb SMAD3 inh: -2%; ATXN2 expr inh: -2%; HepG2 tox: -13%
